The subject of experiment [1] is T1, RSK1(Kin.Dom.2-C-terminal).
T1 construct: gene RPS6KA1

The subject of experiment [2] is T2, RSK2(Kin.Dom.1-N-terminal).
T2 construct: gene RPS6KA3

Experiment [3] has as its system T3, RSK2(Kin.Dom.2-C-terminal).
T3 construct: gene RPS6KA3

Experiment [4] has as its system T4, RSK3(Kin.Dom.2-C-terminal).
T4 construct: gene RPS6KA2

The next experiment has as its system T5, TAK1.
T5 construct: gene MAP3K7
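Further: kd values determined as follow-up on hits from a single-replicate KINOMEscan panel screen.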

What is called Kd is a measure of binding affinity in units of concentration. Lower therefore signals tighter binding. Regarding `C[C@@H]1CC[C@H](C(=O)NC2CCCCC2)CN1c1cc(-c2ccc3c(N)n[nH]c3c2)nc(N)n1` [GSK2291363], the Kd in the experiment on ROCK1 is 0.21 µM; with ROCK2, 0.15 µM. As for `CCc1nc(-c2cccc(C)c2)c(-c2ccncc2)s1`, in experiment [1], binding was put at a Kd of 0.25 µM. In experiment [2], `COc1cc(Nc2ccnc3ccc(C(F)(F)F)cc23)cc(OC)c1OC` [GW577382] displayed a dissociation constant (Kd) above 10 µM. In experiment [3], `O=C(Nc1ccc2c(c1)OCO2)NC1CCN(c2ccnc(NCc3ccc(F)cc3)n2)CC1` [GSK1379859] had a Kd above 10 µM.

For `Nc1nc(-c2ccccc2F)c(-c2ccnc3ccccc23)s1` [GW560459], the affinity in experiment [3], expressed as Kd, was 0.79 µM. As for `CC(C)(C)c1ccc(C(=O)Nc2cn3cc(-c4ccccc4)ccc3n2)cc1`, the equilibrium dissociation constant (Kd) in experiment [4] was above 10 µM.

Take `Cl.NS(=O)(=O)c1cccc(Nc2cc(-c3ccc(F)cc3)n[nH]2)c1` [GW824645]: the Kd in the experiment on SGK2 is above 10 µM.

For the compound `COc1cc2ncn(-c3cc(OCc4ccncc4Br)c(C(N)=O)s3)c2cc1OC` [GW854278], in the experiment on SLK, binding was characterised by a dissociation constant (Kd) of 0.68 µM. As for `COc1ccc(CNC(=O)NC2CCN(c3ccnc(Nc4ccc(F)cc4)n3)C2)cc1` (stereo not drawn) [GSK1379706], the dissociation constant (Kd) in the experiment with SRPK2 was above 10 µM. `CN1C(=O)C(Nc2cc(Cl)c(O)c(Cl)c2)=C(c2ccc(Cl)cc2)C1=O` [SB-404321]: in the experiment with SRPK3, the dissociation constant Kd was above 10 µM. In the case of `CCn1c(-c2ccoc2)nc2cnccc21` [SB-733887], the dissociation constant (Kd) in the experiment on TAK1 is above 10 µM. On to `Cc1nnc(-c2ccc3ncn(-c4ccc(S(C)=O)cc4)c3c2)o1` (stereo not drawn), for which the dissociation constant Kd in the experiment with TAOK1 and in the experiment with TAOK3 was above 10 µM throughout.

In the experiment on TBK1, `COc1ccc(-c2cc3c(C)nc(N)nc3n([C@H]3CC[C@H](O)CC3)c2=O)cn1` registered a dissociation constant (Kd) above 10 µM. Regarding `O=C(NCCNc1ccnc(Nc2ccc(F)cc2)n1)Nc1ccc2c(c1)OCO2` [GSK1379882], the dissociation constant Kd with TESK1 was above 10 µM. In the experiment on TGFBR1, `Cc1cc(Nc2nc(-c3cccc(C)n3)nc3ccccc23)ccn1` [GW872411] gave a Kd of 0.27 µM. In turn, `COc1cc2ncn(-c3cc(OCc4ccncc4)c(C(N)=O)s3)c2cc1OC` [GSK336313] came in with a Kd with TIE1 above 10 µM. Turning to `CCCC(=O)Nc1n[nH]c2ncc(-c3cccc4ccccc34)cc12` [SB-642057], in the experiment on TLK2, the Kd is above 10 µM. In the experiment on TLK2, `O=C1NC(=O)C(c2ccccc2)=C1Nc1cccc(O)c1` [SB-390534] showed a dissociation constant (Kd) of 2.4 µM. Take `COc1cc(OC)cc(-c2cc3cnc(N)nc3nc2NC(=O)NC(C)(C)C)c1`: in the experiment with TNK2, the Kd was above 10 µM.
